An excerpt weighted towards active compounds, which were near 19% of everything screened.
HT1080 IDH1KD tx – qHTS for induction of synthetic lethality in tumor cells producing 2HG: qHTS for the HT-1080-IDH1KD cell line | HT-1080 IDH1 knockdown viability, ATP luminescence, 48 h | Potency, µM (series often up to 46.1 µM), for the others: at the top dose activity, negative = toxicity, most hits filed as cytotoxic | hit rate 2% among 360,000 | AID 686971, 2013;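 further: 0% = DMSO wells and -100% = cell-free medium wells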
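Viability of IDH1-knockdown HT-1080 fibrosarcoma cells was assessed by CellTiter-Glo after 48 h at 37 °C with titrated compound; concentration-effect curves were classified by fit quality and response size.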
KB-3-1 cytotox – qHTS assay for MDR1-selective chemotherapeutics: Primary screen using the parental adenocarcinoma cell KB-3-1; Potency, µM (top dose mostly 46.1 µM), usual class: cytotoxic; AID 1347075, 2019; hit rate 1.4% among 400,000; KB-3-1 viability, CellTiter-Glo ATP luminescence, 72 h; further: nearly all actives have a fitted effect of over 60% in size
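Screening of KB-3-1 cells (DMEM, 10% FBS, phenol-red free) ran from lowest to highest compound concentration; after 72 h at 37 °C viability was read luminescently and curves fitted.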
TDP1 cell noCPT – qHTS for Inhibitors of human tyrosyl-DNA phosphodiesterase 1 (TDP1): qHTS in cells in absence of CPT; hit rate 15% among 420,000; DT40 Tdp1-/- hTDP1 cells, no CPT, ATP luminescence, 48 h; Potency, µM (series often up to 46.2 µM), for the others: at the highest dose activity change, negative = growth inhibition, actives largely listed as inhibitors; AID 686978, 2013; further: nearly all actives have a fitted effect of over 55% in size
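A cellular qHTS used chicken DT40 cells lacking endogenous Tdp1 but carrying stably transfected human TDP1. Compounds were applied without camptothecin, and cell growth kinetics were judged by ATP-dependent luminescence after ≥48 hr.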
DT40 TDP1 CPT – qHTS for Inhibitors of human tyrosyl-DNA phosphodiesterase 1 (TDP1): qHTS in cells in presence of CPT; Potency, µM (titrated, usually from 46.2 µM), for the others: at the top dose activity change, negative = growth inhibition, most hits filed as inhibitors; AID 686979, 2013; hit rate 12% among 420,000; chicken DT40 Tdp1-/-;hTDP1 cells + 20 nM CPT, ATP luminescence, 48 h; further: nearly all actives have a fitted effect of over 55% in size
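Cell growth measured by CellTiter-Glo luminescence after a minimum 48 h, 37 C compound exposure with 20 nM CPT in Tdp1-knockout DT40 cells stably expressing hTDP1, seeded 400/well; qHTS titration format.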
HT1080-NT tox – qHTS for induction of synthetic lethality in tumor cells producing 2HG: qHTS for the HT-1080-NT fibrosarcoma cell line; HT-1080-NT fibrosarcoma viability, CellTiter-Glo ATP luminescence, 48 h; Potency, µM (doses to about 46.1 µM), without a hit: at the top dose activity, negative = less viability, hits mostly cytotoxic; hit rate 1.6% among 360,000; AID 686970, 2013;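 further: NT is the 2HG producing partner of a matched IDH1 knockdown line; 0% = DMSO-treated cells and -100% = media-only wells without cells; nearly all actives have a fitted effect of over 55% in size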
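HT-1080-NT; 750 cells/well; 5% FBS RPMI; 48 h compound, 37 degrees C; CellTiter-Glo luminescence; curve fitting and curve-class assignment.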
KB-V1 MDR tox – qHTS assay for MDR1-selective chemotherapeutics: Primary screen using the drug-selected MDR subline cells KB-V1; KB-V1 MDR cells viability, CellTiter-Glo, 72 h; Potency, µM (series often up to 46.1 µM), actives largely listed as cytotoxic; hit rate 3.4% among 400,000; AID 1347076, 2019; further: nearly all actives have a fitted effect of over 60% in size
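Cytotoxicity via CellTiter-Glo luminescence after 72 h compound exposure at 37 degrees C. Cells: drug-selected KB-V1 line, DMEM phenol-red free plus 10% FBS. Compounds tested at multiple concentrations; normalized data fitted to concentration-effect curves.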
The depositor's hits bear a star; [ ] = another dose, or the depositor's remark. The call rests on the fitted dose curve; in most records, active means well fitted curve in the direction sought with a large enough effect; inconclusive means small, poorly fitted or top-dose-only effect, or another doubt; inactive means no such curve, though single readings can be large; an effect the other way counts as inactive or inconclusive. Unless noted, on the % scale 0 is the no-effect control and ±100 the full control effect; potency means the concentration at half of the fitted maximal effect.

Screening O=C1NC(=S)NC1=Cc1ccc2c(c1)CCC2 returned HT1080 IDH1KD tx 17.9%, KB-3-1 cytotox inactive, TDP1 cell noCPT inconclusive, DT40 TDP1 CPT 16.4µM*, HT1080-NT tox 18.4% and KB-V1 MDR tox inactive.
C=C(C)c1ccc(C(C)(C)NC(=O)N2CCN(C)CC2)cc1 was read as HT1080 IDH1KD tx -5.5%[9.24 µM], KB-3-1 cytotox inactive, TDP1 cell noCPT 20.6µM*, DT40 TDP1 CPT 16.4µM*, HT1080-NT tox -2.8% and KB-V1 MDR tox inactive.
For O=C(O)CSCC(=O)N1CCN(c2cc(C(F)(F)F)nc3ccccc23)CC1 the results were HT1080 IDH1KD tx 0.0%, KB-3-1 cytotox inconclusive, TDP1 cell noCPT -22.8%, DT40 TDP1 CPT 12.1%, HT1080-NT tox 9.2% and KB-V1 MDR tox inactive.
Screening Cc1noc(C)c1COc1ccc(C(=O)OCc2nnc(-c3ccc(Cl)cc3)o2)cc1 returned HT1080 IDH1KD tx -2.1%, KB-3-1 cytotox inactive, TDP1 cell noCPT -17.5%, DT40 TDP1 CPT inconclusive, HT1080-NT tox -1.7% and KB-V1 MDR tox inactive.
`CCOC(=O)c1c(-c2ccccc2)csc1NC(=O)c1cc(-c2ccc(Cl)cc2)on1` gave KB-3-1 cytotox inactive, TDP1 cell noCPT -9.7%, DT40 TDP1 CPT -9.0% and KB-V1 MDR tox inactive.
For O=C1NC(=S)N/C1=C/C=C/c1ccccc1 the results were HT1080 IDH1KD tx 5.9%, KB-3-1 cytotox inactive, TDP1 cell noCPT -17.4%, DT40 TDP1 CPT -1.1%, HT1080-NT tox 6.4% and KB-V1 MDR tox inactive.
For C=CCn1c(Cc2cccs2)nnc1SCC(=O)Nc1cc(OC)cc(OC)c1 the results were HT1080 IDH1KD tx -1.4%, KB-3-1 cytotox inactive, TDP1 cell noCPT 16.4µM*, DT40 TDP1 CPT inconclusive, HT1080-NT tox -5.0% and KB-V1 MDR tox inconclusive.
For COc1cc(OC)c(NC(=O)CCn2cccn2)cc1Cl the results were KB-3-1 cytotox inactive, TDP1 cell noCPT -3.7%, DT40 TDP1 CPT 21.2% and KB-V1 MDR tox inactive.
`CC1(C)CC2CC(C)(CN2C(=O)c2ccc([N+](=O)[O-])cc2)C1` (stereo unspecified) gave HT1080 IDH1KD tx -17.2%, KB-3-1 cytotox inactive, TDP1 cell noCPT inconclusive, DT40 TDP1 CPT 20.6µM*, HT1080-NT tox 1.2% and KB-V1 MDR tox inactive.
`C=CC(=O)Nc1ccc(Nc2nc(NC3CCC(N(C)C)CC3)nc3c2ncn3C(C)C)cc1` (stereo unspecified) gave HT1080 IDH1KD tx 2.31µM*, KB-3-1 cytotox 1.03µM*, TDP1 cell noCPT 0.411µM*, DT40 TDP1 CPT 0.326µM*, HT1080-NT tox inconclusive and KB-V1 MDR tox inactive.
For O=C(NCc1ccc2c(c1)OCO2)c1cc2n(n1)C(C(F)(F)F)CC(c1ccc3c(c1)OCO3)N2 (stereo unspecified) the results were HT1080 IDH1KD tx -20.1%, KB-3-1 cytotox inactive, TDP1 cell noCPT -14.2%, DT40 TDP1 CPT inconclusive, HT1080-NT tox -2.1% and KB-V1 MDR tox inactive.
Screening Nc1nonc1-n1nnc(C(=O)N/N=C/c2ccccc2Cl)c1CN1CCOCC1 returned HT1080 IDH1KD tx 4.9%, KB-3-1 cytotox inactive, TDP1 cell noCPT -25.0%, DT40 TDP1 CPT 3.6%, HT1080-NT tox 6.9% and KB-V1 MDR tox inactive.
CCOc1ccccc1NC(=O)CSc1ccc(-c2ccco2)nn1 was read as HT1080 IDH1KD tx 13.3%, KB-3-1 cytotox inactive, TDP1 cell noCPT inconclusive, DT40 TDP1 CPT inconclusive, HT1080-NT tox 9.8% and KB-V1 MDR tox inconclusive.
CC(C)CNC(=S)NNC(=O)c1ccco1 was read as HT1080 IDH1KD tx -0.6%, KB-3-1 cytotox inactive, TDP1 cell noCPT -5.9%, DT40 TDP1 CPT -13.8%, HT1080-NT tox -2.2% and KB-V1 MDR tox inactive.
OC(c1ccccc1)C(NCc1ccccc1)c1ccccc1 (stereo unspecified) was read as HT1080 IDH1KD tx -14.7%, KB-3-1 cytotox inactive, TDP1 cell noCPT 23.1µM*, DT40 TDP1 CPT 23.1µM*, HT1080-NT tox -9.1% and KB-V1 MDR tox inconclusive.
Screening O=C(c1ccc(NS(=O)(=O)c2ccccc2)cc1)N1CCN(Cc2ccc3c(c2)OCO3)CC1 returned HT1080 IDH1KD tx -9.7%, KB-3-1 cytotox inactive, TDP1 cell noCPT inconclusive, DT40 TDP1 CPT inconclusive, HT1080-NT tox -4.8% and KB-V1 MDR tox inactive.
For COc1ccc(N(CC(=O)Nc2nccs2)S(=O)(=O)c2c(C)[nH]c(=O)[nH]c2=O)cc1 the results were HT1080 IDH1KD tx 8.2%, KB-3-1 cytotox inactive, TDP1 cell noCPT 7.9%, DT40 TDP1 CPT -12.7%, HT1080-NT tox -3.6% and KB-V1 MDR tox inactive.
For Cc1c(Cl)cccc1NC(=O)CSc1nc(=O)n(Cc2ccco2)c2c1CCC2 the results were KB-3-1 cytotox inactive, TDP1 cell noCPT inconclusive, DT40 TDP1 CPT 20.6µM* and KB-V1 MDR tox inconclusive.
`CCn1c(/C=C/c2ccc(O)cc2)nc2ccccc2c1=O` gave HT1080 IDH1KD tx -10.9%, KB-3-1 cytotox inconclusive, TDP1 cell noCPT 25.9µM*, DT40 TDP1 CPT inconclusive, HT1080-NT tox -25.1% and KB-V1 MDR tox inactive.
For Cc1ccc(NC(=O)c2ccc(Cl)c(S(=O)(=O)N3CCCC3)c2)nc1 the results were HT1080 IDH1KD tx -4.1%, KB-3-1 cytotox inactive, TDP1 cell noCPT -16.1%, DT40 TDP1 CPT -5.6%, HT1080-NT tox 4.0% and KB-V1 MDR tox inactive.
For COc1ccccc1CN(C)C(=O)C(c1ccccc1)c1ccccc1 the results were HT1080 IDH1KD tx 16.4µM*, KB-3-1 cytotox inconclusive, TDP1 cell noCPT 13µM*, DT40 TDP1 CPT 16.4µM*, HT1080-NT tox inconclusive and KB-V1 MDR tox 20.6µM*.
Cc1cc(C)c2nc(-c3ccccn3)cc(C(=O)n3cccn3)c2c1 was read as HT1080 IDH1KD tx 13.4%, KB-3-1 cytotox inactive, TDP1 cell noCPT 18.4µM*, DT40 TDP1 CPT inconclusive, HT1080-NT tox 18.1% and KB-V1 MDR tox inactive.
`O=C(c1cc(COc2ccc3ncccc3c2)on1)N1CCCCCC1` gave HT1080 IDH1KD tx inconclusive, KB-3-1 cytotox inconclusive, TDP1 cell noCPT 2.59µM*, DT40 TDP1 CPT 4.11µM*, HT1080-NT tox 3.66µM* and KB-V1 MDR tox inactive.
